These results are taken from PubChem BioAssay (NCATS).

SMILES strings stand for the structures. Results filed as inconclusive are left out. Where a call stands in place of a potency, no number is given. Activity calls are given as the source filed them. Calls come from the whole dose curve; as a rule, active = well fitted cell-killing curve with a large enough effect; inconclusive = small, poorly fitted or top-dose-only effect; inactive = flat fitted curve, though single readings scatter.
Potency is the fitted concentration of half-maximal effect.

A short description of this assay: Cell Viability - LYMP2-019 (AID 973). Note: nearly all actives have a fitted effect of over 55% in size. The following applies: LYMP2-019 lymphoblastoid cell line viability; series mostly up to 92.2 µM. An excerpt:
NIH Chemical Genomics Center [NCGC]
NIH Molecular Libraries Screening Centers Network [MLSCN]
National Institutes of Environmental Health Sciences [NIEHS]
National Toxicology Program [NTP]
We have developed a 1536-well cell-based assay for quantitative high throughput screening (qHTS) against a number of cell lines to determine in vitro cytotoxicity of small molecules. This particular assay uses a human lymphoblastoid cell line (LYMP2-019) purchased from Coriell Institute for Medical Research.
NCGC Assay Protocol Summary:
The CellTiter-Glo luminescent cell viability assay (Promega) is a homogeneous method to measure the number of viable cells in culture. The end point readout of this assay is based on quantitation of intracellular ATP, an indicator of metabolic activity, using the luciferase reaction. Luciferase catalyzes the oxidation of beetle Luciferin to oxyluciferin and light in the presence of ATP. The luminescent signal is proportional to amount of ATP present.
Using the CellTiter-Glo luminescent cell viability assay, the amount of cellular ATP was measured in the lymphoblastoid cell line with complete culture medium following compound treatment for 24 hours. The assay was performed in opaque white Kalypsys 1536-well plates. In the screen, tetraoctylammonium bromide was used as positive control. Library compounds were measured for their ability to cause acute toxicity in the cell line, as reflected by a decrease in intracellular ATP levels, in a concentration-dependent manner. […] AC50 values were determined from concentration-response data modeled with the standard Hill equation.
qHTS protocol for CellTiter Glo lymphoblastoid cellular assay
[Step] [Parameter] [Value] [Description]
1. Reagent; 5 uL; 2500 lymphoblastoid cells/well
2. Time; 5 hr; 37 C incubation
4. Controls; 23 nL; Tetraoctylammonium bromide 6.4pM to 92 uM
5. Time; 24 hr; 37 C incubation
6. Reagent; 5 uL; CellTiter Glo reagent
7. Time; 30 min; Room Temperature
8. Detection; Luminescence; Viewlux plate reader
Keywords: cell viability, cytotoxicity, lymphoblastoid cell line, luminescence, NTPHTS, NTPHTS_NCGC, NIEHS, DSSTox, MLSMR, MLSCN, NIH Roadmap, qHTS, NCGC
Turning to `N#CCCCl`, the Potency entry was “inactive”. With `c1ccc2c(c1)CCCC2`, the Potency entry is “inactive”. With `CCCSC(=O)Cl` the entry was “inactive”; with `CCCC(=O)Cl`, “inactive”; with `O=C1C(Cl)=C(Cl)C(=O)C(Cl)=C1Cl`, 25.1 µM (active). With `S=C=Nc1cccc2ccccc12` the entry was “inactive”; with `Cc1ccc([N+](=O)[O-])cc1C`, “inactive”; with `COP(=S)(OC)Oc1ccc([N+](=O)[O-])cc1`, “inactive”. As for `Cc1cccc([N+](=O)[O-])c1`, the Potency result is “inactive”. For `C=CC(C)=O` the value was “inactive”; for `O=C(Cl)C(Cl)(Cl)Cl`, “inactive”; for `c1ccc(OP(Oc2ccccc2)Oc2ccccc2)cc1`, “inactive”. As to `C=C(Cl)Cl`, the Potency result is “inactive”. For `Clc1nc(Cl)nc(Cl)n1` the value was “inactive”; for `Nc1ccccc1Cl`, “inactive”. With `CCCOC(=O)c1ccccc1C(=O)OCCC` the entry was “inactive”; with `COC(=O)NC(=S)Nc1ccccc1NC(=S)NC(=O)OC`, “inactive”. For `Brc1ccc(Oc2cc(Br)c(Br)cc2Br)c(Br)c1` the value was “inactive”; for `C=CC(=C)C`, “inactive”; for `Cc1cccc(C#N)c1`, “inactive”.

`Cc1ccc(O)c(C)c1`: the Potency result was “inactive”. With `CCC[CH2][Sn]([Cl])([Cl])[Cl]` the entry was “inactive”; with `O=[N+]([O-])c1cccc2ccccc12`, “inactive”. On to `O=NN(CCO)CCO`, for which the Potency entry is “inactive”. `CCc1cccc(CC)c1N(COC)C(=O)CCl`: the Potency is 50.1 µM (active). Turning to `C[C@H]1CCCC(=O)CCC/C=C/c2cc(O)cc(O)c2C(=O)O1`, the Potency result is “inactive”. With `OCC1CO1` (stereo not given) the entry was “inactive”; with `Clc1cccc(C(Cl)(Cl)Cl)n1`, “inactive”; with `CCCCCCCC(=O)Cl`, “inactive”. In the case of `ClC1=C(Cl)C2(Cl)C3C(Cl)C=CC3C1(Cl)C2(Cl)Cl` (stereo not given), the Potency result is “inactive”.

For `NC(=S)Nc1ccccc1`, the Potency entry was “inactive”. With `CC(=O)[O-].CC(=O)[O-].O.O.O.[Pb+2]` the entry was “inactive”.

As for `O=NN(c1ccccc1)c1ccccc1`, the Potency result is “inactive”.

Regarding `c1nc[nH]n1`, the Potency result is “inactive”.

On to `C[N+](C)(C)Cc1ccccc1`, for which the Potency result was “inactive”. With `CNC(=O)O/N=C/C(C)(C)SC` the entry was “inactive”. With `O=C(Cl)/C=C/C(=O)Cl` the entry was “inactive”; with `ClC(Cl)(Cl)c1ccccc1`, “inactive”. Regarding `COc1ccc(N)cc1`, the Potency entry is “inactive”. For `CCCCOC(=O)c1ccccc1C(=O)OCCCC` the value was “inactive”.
